Pf Dd2 growth – qHTS Primary assay for Inhibitors of Plasmodium falciparum Dd2 growth in vitro. P. falciparum Dd2 growth, SYBR Green, 72 h. Potency, µM (titrated, usually from 28.9 µM), hits mostly inhibitors. hit rate 4.3% among 120,000. AID 1347417, 2020; active = well fitted inhibition curve with a large enough effect; also: nearly all actives have a fitted effect of over 65% in size
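Infected erythrocytes (Dd2, 0.3% parasitemia, 2.5% hematocrit final) are added to compound in RPMI-1640/Albumax II medium, grown 72 h at 37C in low oxygen, then lysed with saponin/Triton-X containing SYBR Green and read by fluorescence.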
Each line names hits and unclear results; the compound was inactive in the other large screens. This is one part of a sample in which hits are shown more often than they occur.

Cc1ccc(S(=O)(=O)N(CC(O)Cn2c3ccccc3c3ccccc32)c2cccc(C(=O)N(C)C)c2)cc1 (stereo not drawn)	Pf Dd2 growth 8.91µM
CCc1nc2ccc(C(=O)N3CCN(c4ccc(Cl)cc4)CC3)cc2nc1CC	none
CC(C)NC(=O)N1CCOc2ccc(CCC(=O)NCCc3cccnc3)cc2C1	none
Cn1nc(C(=O)NC[C@@H]2C[C@H](F)CN2)cc1-c1cccs1	none
CC(C)N1CC(c2nc(-c3ccc4nc[nH]c4c3)no2)CC1=O (stereo not drawn)	none
Cc1ccc(CSc2nc3ccccc3c3nc(CCn4c(C)nc5ccccc54)nn23)cc1	none
COCCNc1ncccc1-c1noc([C@@H]2CCCN2C2CCC2)n1	none
Fc1cccc(-c2cc3c(cn2)CN(Cc2ccncc2)CCN3)c1	none
COc1ccc2cc1Nc1ccc(cc1)C[C@H](NCc1cccc(O)c1)C(=O)N(C)[C@@H](C(=O)Nc1ccccc1)C2	Pf Dd2 growth 4.47µM
COc1ccc(S(=O)(=O)N(CC(=O)NCc2ccccc2OC)c2ccc(C)cc2)cc1	none
O=C(O)c1ccccc1C(=O)N1C[C@@H]2C[C@H]1C(=O)N(Cc1ccccc1)c1ccccc1O2	none
COc1ccccc1-c1cc(C(=O)NCc2cccnc2)nn2cccc12	none
O=C1CC(c2ccccc2)N(C(=O)CNC(=O)c2ccccn2)CCCCCCN1 (stereo not drawn)	none
CC(O)c1cc2n(n1)CCCN(C(=O)c1n[nH]c3c1COCC3)C2 (stereo not drawn)	none
O=C(NCc1cccnc1-n1cncn1)C1CC2(CCNCC2)CN1 (stereo not drawn)	none
CCCNC(=O)C(NC(=O)c1cccc(C)c1)C1CCN(C(=O)c2ccc(C)cc2)CC1 (stereo not drawn)	none
CCOC(=O)c1ccc(NC(=O)c2c(NCc3sccc3C)sc3c2CCCCC3)cc1	Pf Dd2 growth 10µM
CN(CCc1ccccn1)[C@H]1[C@@H]2OC[C@@H](O2)[C@@H](NCc2ccc(OC(F)(F)F)cc2)[C@@H]1O	none
CC1(c2ccccc2)N(Cc2ccccc2C#N)C(=O)OC12CCN(C(=O)CN1CCOCC1)CC2 (stereo not drawn)	none
C=CCC1(CO)CCCN(Cc2nc(C)cc(-c3ccccc3)n2)C1 (stereo not drawn)	Pf Dd2 growth 8.9µM
CCc1nc(CN2CCC(N3CCCC(C(=O)NCc4ccccn4)C3)CC2)no1 (stereo not drawn)	none
CN(Cc1ccccc1)C(=O)[C@H]1CCC[C@H]1NC(=O)c1ccncc1	none
COc1cccc(CN2CC[C@@](O)(C3CC3)[C@H](C)C2)c1OC	none
COc1cccc2ccc(-c3nccn3CC3(CO)CCOCC3)nc12	none
CN(C)C(=O)N1CCC(c2nc(COc3ccccc3)nn2CCO)CC1	none
Cn1nccc1CCC(=O)N1CC[C@@]2(O)CCN(C(=O)C3CCC3)C[C@H]2C1	none
O=C(c1ccc(C(F)(F)F)cc1)N1CCC(c2nn(-c3ccccc3)c(=O)[nH]2)CC1	none
COc1ccc(N2CCN(C(=O)COc3ccc(-c4nnc5n4CCCC5)cc3)CC2)cc1	Pf Dd2 growth 0.71µM
O=C1CC(c2ccccc2)N(C(=O)CNC(=O)c2ccncc2)CCCCCCN1 (stereo not drawn)	none
NCc1cccc(-c2ccc3c(c2)C(=O)N2CC[C@H](NC(=O)c4cccc(F)c4)[C@H]2C(=O)N3)c1	none
NCCCCC(=O)N1CCOc2c(O)cc(-c3csc4ccccc34)cc2C1	Pf Dd2 growth 5µM
COCCc1noc(-c2nc(-c3ccc(C)cc3)no2)n1	none
CCNC(=O)N1CCc2cc(OC)c(OC)cc2C1CNC(=O)CC(C)C (stereo not drawn)	none
Cc1cccc(NC(=O)Cn2c(=O)n(CC3CCC(C(=O)NCCc4ccccc4)CC3)c(=O)c3ccccc32)c1 (stereo not drawn)	Pf Dd2 growth 11µM

Source: PubChem (National Center for Advancing Translational Sciences (NCATS))
